Hits are enriched below; roughly 1.1% of the tested compounds scored in any of these assays.
SRC3 inh = human NCOA3 inhibition. Q9Y6Q9. HEK293 GAL4-SRC3 luciferase reporter, luminescence. inhibition, % at 3.6 µM. 360,000 tested, 0.17% active. AID 588352;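 active = inhibition above a per-campaign cutoff, the mean of all compounds plus 3 SD, cut at about 60% in these data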;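 note: 0% = DMSO-treated cells and 100% = gossypol-treated cells at 36 µM; higher means less SRC3-driven luciferase light from the GAL4 reporter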
Target sequence (Q9Y6Q9 whole entry, looked up, the tested form may be a part): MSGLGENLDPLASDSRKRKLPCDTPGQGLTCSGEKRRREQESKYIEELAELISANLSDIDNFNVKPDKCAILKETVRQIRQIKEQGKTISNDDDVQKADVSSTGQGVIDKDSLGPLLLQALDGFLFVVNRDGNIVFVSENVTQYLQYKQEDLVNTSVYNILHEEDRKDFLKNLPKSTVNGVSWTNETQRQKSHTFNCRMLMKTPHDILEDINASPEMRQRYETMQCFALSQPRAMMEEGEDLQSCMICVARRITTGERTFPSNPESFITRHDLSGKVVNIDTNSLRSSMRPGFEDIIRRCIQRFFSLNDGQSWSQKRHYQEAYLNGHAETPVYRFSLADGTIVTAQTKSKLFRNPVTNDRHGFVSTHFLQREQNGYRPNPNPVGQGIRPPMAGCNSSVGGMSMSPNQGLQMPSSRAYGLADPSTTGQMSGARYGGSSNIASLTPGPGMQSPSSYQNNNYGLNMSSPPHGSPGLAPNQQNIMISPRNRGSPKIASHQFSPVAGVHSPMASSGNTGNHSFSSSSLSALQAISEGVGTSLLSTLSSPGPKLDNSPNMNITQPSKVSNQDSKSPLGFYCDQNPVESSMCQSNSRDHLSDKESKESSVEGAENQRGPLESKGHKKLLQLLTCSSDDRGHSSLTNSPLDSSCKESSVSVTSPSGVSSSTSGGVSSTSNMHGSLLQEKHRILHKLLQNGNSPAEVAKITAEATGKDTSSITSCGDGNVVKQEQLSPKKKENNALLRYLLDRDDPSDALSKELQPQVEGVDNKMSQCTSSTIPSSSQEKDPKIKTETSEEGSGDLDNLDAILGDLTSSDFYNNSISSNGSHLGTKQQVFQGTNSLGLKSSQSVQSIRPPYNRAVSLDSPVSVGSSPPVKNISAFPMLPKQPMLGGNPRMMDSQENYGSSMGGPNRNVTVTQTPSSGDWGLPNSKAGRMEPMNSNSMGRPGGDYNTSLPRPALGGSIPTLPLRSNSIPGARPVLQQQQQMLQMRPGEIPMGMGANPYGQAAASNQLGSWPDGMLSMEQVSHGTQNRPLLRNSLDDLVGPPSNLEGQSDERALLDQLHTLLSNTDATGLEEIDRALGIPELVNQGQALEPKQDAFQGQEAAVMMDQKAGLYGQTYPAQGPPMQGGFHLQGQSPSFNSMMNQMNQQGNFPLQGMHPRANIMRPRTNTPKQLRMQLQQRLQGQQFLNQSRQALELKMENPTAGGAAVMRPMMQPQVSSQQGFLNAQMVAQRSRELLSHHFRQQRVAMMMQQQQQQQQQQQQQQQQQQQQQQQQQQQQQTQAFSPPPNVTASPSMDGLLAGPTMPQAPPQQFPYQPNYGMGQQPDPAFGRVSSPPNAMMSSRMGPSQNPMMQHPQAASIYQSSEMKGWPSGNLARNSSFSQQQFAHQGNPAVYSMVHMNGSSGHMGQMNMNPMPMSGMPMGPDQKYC
SRC1 inh = inhibitors of human steroid receptor coactivator 1 (SRC1). Q15788. HEK293 GAL4-SRC1 luciferase reporter, luminescence. inhibition, % at 3.6 µM. 360,000 tested, 0.12% active;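 active = inhibition above the campaign mean plus 3 SD, with each screening campaign given its own cutoff, cut at about 60% in these data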;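 note: 0% = DMSO treated cells and 100% = gossypol at 36 µM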
NR5A2 inv ag = inverse agonists of human LRH-1 (NR5A2); O00482; HEK293T StAR-luciferase reporter, LRH-1 transfected, 24 h; inhibition, % at 3.6 µM; 360,000 tested, 0.13% active;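 active = inhibition above the mean inhibition of all tested compounds plus 3 SD, cut at about 73% in these data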;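 note: 0% = DMSO wells and 100% = reporter-only cells lacking LRH-1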
Shn3 inh set2 = inhibitors of Schnurri-3 3'UTR reporter in osteoblasts. AID 588674. Clone20 osteoblast Shn3 3'UTR firefly luciferase, 24 h. 360,000 tested, 0.52% active. inhibition, % at 12.5 µM;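 active = mean inhibition of at least 75% with every replicate also reaching 75%; inconclusive = mean inhibition at least 75% but some replicate below; inactive = mean inhibition below 75%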;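 note: 0% = median of neutral control wells and 100% = pilot-screen positive control compound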
Gli-Sufu antag = Gli-Sufu pathway antagonism; Sufu-KO-LIGHT fibroblasts, Gli luciferase reporter luminescence; AID 588413; inhibition, % at 5 µM; 340,000 tested, 0.74% active;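 active = inhibition above about 55%, limit read from the data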;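 note: 0% = DMSO-treated cells and 100% = wells with medium but no cells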
SRC2 inh = inhibits human steroid receptor coactivator 2. Q15596. HEK293 GAL4-SRC2 luciferase reporter, luminescence. inhibition, % at 9 µM. 370,000 tested, 0.17% active. AID 651957;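 active = inhibition above the mean inhibition of all tested compounds plus 3 SD, set per campaign, cut at about 52% in these data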;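 note: 0% = DMSO treated cells and 100% = cells given Gossypol at 36 µM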
Gli-Sufu confirm = Gli-SUFU antagonism confirmation, single concentration. Sufu-KO-LIGHT cells, Gli luciferase reporter, luminescence. 2,500 tested, 40% active. AID 602428. shares compounds with Gli-Sufu antag. inhibition, % at 5 µM;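 active = mean inhibition at 5 µM reaching about 45%, limit read from the data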;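 note: plate controls were DMSO-treated cells for no effect and wells lacking cells for full effect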
SufuKO cytotox = cytotoxic in Gli-SUFU antagonist counter-screen. shares compounds with Gli-Sufu antag. Sufu-KO-LIGHT cells cytotoxicity, ATP luminescence. cytotoxicity, % at 5 µM. 2,500 tested, 32% active. AID 651994;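 active = mean cytotoxicity at 5 µM above about 25%, limit read from the data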;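 note: cells exposed to compound overnight for roughly 16 to 18 hours; plate controls were DMSO wells with cells for no effect and medium without cells for full effect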
Wnt3a cs = counter-screen for Gli-SUFU antagonists: Wnt3a reporter inhibition. shares compounds with Gli-Sufu antag. 2,500 tested, 20% active. Wnt-LIGHT cells, Wnt3a-driven luciferase reporter, luminescence. inhibition, % at 6.25 µM. AID 651995;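 active = mean inhibition above about 25%, limit read from the data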
Starred values were filed as active, the others as inactive; ? = inconclusive; . = no result shown.

SMILES | SRC3 inh | SRC1 inh | NR5A2 inv ag | Shn3 inh set2 | Gli-Sufu antag | SRC2 inh | Gli-Sufu confirm | SufuKO cytotox | Wnt3a cs
CCC1(O)C(=O)OCc2c1cc1n(c2=O)Cc2cc3c(N)cccc3nc2-1 (stereo unspecified) | 80* | 35 | 92* | 12 | 84* | 28 | 63* | 49* | -83
COc1cccc(/C=N/NC(=O)N/N=C/c2cccc(OC)c2O)c1O | 32 | 23 | 6 | 66 | -1 | -20 | . | . | .
COC(=O)c1cc(O)cc(OC)c1C(=O)c1c(O)cc(C)cc1O | 12 | -10 | -4 | -17 | -5 | -33 | . | . | .
COC(=O)[C@]12C[C@H](CC(=O)N3CCCC3)C(=O)N(Cc3ccc(Cl)cc3Cl)C1=C[C@H](C(C)(C)C)O[C@@H]2C | . | . | . | . | . | 13 | . | . | .
COc1ccc(/C=C2\SC(=S)N(CCC(=O)Nc3cccc(O)c3)C2=O)cc1 | -19 | 12 | -12 | -24 | -25 | 0 | . | . | .
CN(C[C@@H](Cc1cccc2ccccc12)N(C[C@H](Cc1ccccc1)N(CCc1ccccc1)N=O)N=O)N=O | 1 | 9 | 7 | 25 | 60* | 5 | 7 | 10 | -12
COc1ccc(CN2CCCCC2C(=O)Nc2ccc(OC)c(OCC(C)C)c2)cc1OC (stereo unspecified) | -6 | -7 | 25 | -3 | 63* | -41 | 21 | 29* | -51
Cc1cc(C)c2[nH]c(=O)c(CN(CC3CCCO3)C(=S)Nc3ccccc3)cc2c1 (stereo unspecified) | 13 | -8 | 3 | 15 | 12 | -2 | . | . | .
O=C(Nc1ccc(Oc2cccc3ccccc23)cc1)c1ccco1 | -25 | -17 | -46 | 1 | 97* | -19 | -3 | 23 | -7
COC(/C(=N/O)c1ccc(Cl)cc1)c1ccccc1 (stereo unspecified) | -27 | -13 | 1 | 71 | 64* | 4 | 60* | 30* | 34*
COc1ccc(C=CC(=O)c2ccc(OCc3ccccc3)c(OC)c2)cc1OC | -3 | -19 | -17 | -15 | . | 27 | . | . | .
C=CC[C@H]1c2ccccc2[C@H]2N3N=Cc4ccccc4[C@H]3[C@H](CCc3ccccc3)C(=O)N2N1C(=O)c1ccccc1 | . | . | . | . | . | 13 | . | . | .
COc1ccc(CNS(=O)(=O)c2csc(C(N)=O)c2)cc1OC | -19 | -2 | 20 | -26 | 55* | -6 | 22 | 3 | -25
c1ccc(-c2nn(-c3ccccc3)[n+](-c3ccccc3)n2)cc1 | 43 | 37 | 49 | 37 | 63* | 14 | 67* | 14 | 33*
O=c1c2cc3cc(Cl)ccc3nc2ncn1N1CCCCC1 | . | . | . | . | . | -9 | . | . | .
c1ccc(-n2c(SCc3cccc4ccccc34)nnc2-c2ccccn2)cc1 | . | . | . | . | . | 6 | . | . | .
COc1ccc(/C=N/OCC(=O)NC(c2ccccc2)c2ccccc2)cc1OC | 15 | 15 | 57 | 81 | 54 | 12 | 53* | 31* | 35*
Clc1cccc(Nc2ncnc3ccc(Br)cc23)c1 | 29 | 28 | 0 | 23 | 62* | 37 | 20 | 2 | 11
CCn1c(/C=C/N(C)c2ccccc2)[n+](CC)c2ccc(Cl)cc21 | 24 | 3 | 0 | 73 | 85* | -9 | 89* | 36* | 42*
Cc1csc(NC(=O)CCc2nc3ccccc3s2)n1 | -6 | -24 | -16 | -14 | 99* | -17 | 10 | 6 | -39
COC(=O)c1nnn(CC(=O)Nc2cccc(Cl)c2C)c1C(=O)OC | 12 | 11 | 27 | -3 | 99* | -6 | 18 | -2 | 2
COP(=O)(CC(=O)OC(C)(C)C)C(CC(C)C)NC(=O)OCc1ccccc1 (stereo unspecified) | . | . | . | . | . | -19 | . | . | .
CC(C)Oc1ccc(S(=O)(=O)N2CCOCC2)cc1NC(=O)CC1CC2CCC1C2 (stereo unspecified) | 8 | 15 | -13 | -5 | . | 6 | . | . | .
CCOC(=O)c1c(NC(=O)COc2ncnc3ccccc23)sc(C(C)=O)c1C | 2 | 2 | 7 | 59 | 55* | -9 | 38 | 22 | -9
C=Cc1ccc(Cn2c(=O)n(C)c(=O)c3sccc32)cc1 | 24 | 2 | 10 | 54 | 54 | 16 | 35 | 16 | 4
SMILES | SRC3 inh | SRC1 inh | NR5A2 inv ag | Shn3 inh set2 | Gli-Sufu antag | SRC2 inh | Gli-Sufu confirm | SufuKO cytotox | Wnt3a cs
CN1CCCc2cc3c(C(F)(F)F)cc(=O)oc3nc21 | 9 | 3 | 9 | 15 | 96* | 1 | . | . | .
CSc1ncc(Cl)c(C(=O)Nc2ccc(NC(C)=O)cc2)n1 | 17 | 3 | 9 | -77 | 5 | -34 | . | . | .
O=Cc1ccc2ccc3cccnc3c2n1 | -2 | 14 | 37 | 10 | 4 | -20 | . | . | .
CC1(C)CC(=O)C2=C(C1)OC(c1ccc(O)cc1)C(C#N)=C2N (stereo unspecified) | 10 | -1 | -3 | 0 | 51 | -9 | 11 | 2 | -6
CC(C)N=C(N)N=C(N)Nc1ccc(Cl)cc1 | 8 | -27 | -17 | 91* | 70* | -15 | 74* | 20 | 34*
Oc1ccccc1N1CCN(C(=S)Nc2ccc(SC(F)F)cc2)CC1 | -27 | 13 | -19 | 9 | 76* | -1 | 23 | 20 | -9
COC(=O)[C@]12C[C@H](CC(=O)N3CCOCC3)C(=O)N(CCc3ccc(OC)c(OC)c3)C1=C[C@H](C(C)C)O[C@@H]2C1CC1 | . | . | . | . | . | 4 | . | . | .
COC(=O)[C@]12C[C@H](CC(=O)NCc3cccs3)C(=O)N(CCc3ccc(OC)c(OC)c3)C1=C[C@H](C1CCCC1)O[C@@H]2C | . | . | . | . | . | -33 | . | . | .
Cn1nc(C(C)(C)C)cc1C(=O)NCc1cc(F)cc2c1OCOC2 | 26 | -1 | 38 | 72 | 58* | 27 | 70* | 26* | 37*
CC(=O)Nc1cccc(C(=O)OCc2ccc([N+](=O)[O-])cc2)c1 | 6 | -3 | 6 | 0 | 63* | -3 | 20 | 19 | -70
COc1ccc(C)cc1NC(=O)CCN1CCN(c2ccccc2F)CC1 | 3 | 10 | 15 | 6 | 59* | 5 | 15 | 11 | -1
COC(=O)CNC(=O)CNC(=O)c1nn(-c2ccc(OC)c(OC)c2)c(=O)c2ccccc12 | -10 | 10 | -2 | -9 | 52 | -24 | 10 | -4 | 10
CC(C)Cn1c([N+](=O)[O-])nc2c1c(=O)[nH]c(=O)n2C | 23 | -6 | -38 | . | 6 | 5 | . | . | .
O=C(COc1cc2oc(=O)cc(-c3ccccc3)c2cc1Cl)NCc1ccccn1 | 4 | 2 | 30 | -13 | 53 | -10 | 7 | 22 | 8

High-throughput results: PubChem, several laboratories
